Experimental data from the supplement of paper PMC3545927.
The other results are listed elsewhere or left out. The true hit rate is not given.

Biological target: furin, P09958
Experiment: furin cleavage Z-score vs untreated control; higher = more cleavage, active = 3.5 or more, inactive = 1 or less, 8 variable residues between constant flanks
Outline: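 Sequencing of released DNA, tagged with adapters by PCR, gave read counts used as abundance. That DNA was freed when purified furin cut N-terminally bead-bound 8-mer peptides fused to a cDNA oligonucleotide, in 0.01 ml reactions at 1:10 enzyme:substrate in 50 mM HEPES pH 7.5 with CaCl2 and NaCl, lasting 7.5, 15 or 30 min. The cleavage Z-score was the lowess-adjusted log count versus furin-free reactions, scaled by median absolute deviation.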

Sequence of furin, P09958 (P09958 whole entry): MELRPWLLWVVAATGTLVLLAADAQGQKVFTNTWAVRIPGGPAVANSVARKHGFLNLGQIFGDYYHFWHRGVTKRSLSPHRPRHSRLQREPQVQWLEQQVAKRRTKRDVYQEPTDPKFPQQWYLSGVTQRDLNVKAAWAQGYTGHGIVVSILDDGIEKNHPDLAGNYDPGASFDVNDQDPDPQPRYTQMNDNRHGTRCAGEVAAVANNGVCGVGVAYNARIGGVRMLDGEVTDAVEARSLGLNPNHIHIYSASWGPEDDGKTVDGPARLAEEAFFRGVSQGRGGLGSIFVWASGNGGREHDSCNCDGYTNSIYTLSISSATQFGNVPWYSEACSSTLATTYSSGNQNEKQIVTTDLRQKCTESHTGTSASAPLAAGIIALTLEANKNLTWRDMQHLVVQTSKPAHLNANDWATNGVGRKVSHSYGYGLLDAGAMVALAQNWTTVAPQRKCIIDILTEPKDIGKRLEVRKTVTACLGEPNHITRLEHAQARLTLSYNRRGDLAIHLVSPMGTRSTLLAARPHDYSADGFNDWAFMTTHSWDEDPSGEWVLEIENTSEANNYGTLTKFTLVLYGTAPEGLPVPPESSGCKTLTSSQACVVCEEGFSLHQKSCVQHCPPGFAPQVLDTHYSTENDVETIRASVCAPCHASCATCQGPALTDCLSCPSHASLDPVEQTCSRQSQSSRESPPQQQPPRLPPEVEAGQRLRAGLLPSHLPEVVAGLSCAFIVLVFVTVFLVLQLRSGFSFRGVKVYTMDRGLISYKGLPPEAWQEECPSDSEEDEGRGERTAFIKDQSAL

Sequence | furin cleavage Z-score (7.5 min) | furin cleavage Z-score (15 min) | furin cleavage Z-score (30 min)
CAAYDIIICDAGNASASA [HC815] | -1.2 (inactive) | -0.574 (inactive) | -0.848 (inactive)
CAVVGVVCAAAGNASASA [HC1107] | 0.556 (inactive) | -0.0757 (inactive) | -0.152 (inactive)
CAVQGLLRFCAGNASASA [HC618] | -0.0765 (inactive) | 0.463 (inactive) | -0.436 (inactive)
CAIRKRDRRGAGNASASA [FS-1016] | 12 (active) | 13.2 (active) | 9.35 (active)
CAPANRSRRGAGNASASA [FS-67] | 10.1 (active) | 11.8 (active) | 9.38 (active)
CAIIKRSRRGAGNASASA [FS-1344] | 6.89 (active) | 7.38 (active) | 7.28 (active)
CAIIKRSAWEAGNASASA [FS-2408] | -0.767 (inactive) | -0.224 (inactive) | -0.00284 (inactive)
CALARRSRRGAGNASASA [FS-816] | 7.83 (active) | 7.63 (active) | 6.48 (active)
CAPFVSCQRGAGNASASA [HC1164] | 0.755 (inactive) | 0.834 (inactive) | -0.509 (inactive)
CALASRRYRGAGNASASA [FS-547] | -0.863 (inactive) | -0.493 (inactive) | -0.101 (inactive)
CAGVPRSFRGAGNASASA [TR2] | 0.299 (inactive) | -0.905 (inactive) | -1.74 (inactive)
CAMEEKSQHLAGNASASA [HC11] | 0.661 (inactive) | -0.101 (inactive) | 0.52 (inactive)
CATTPQSGSWAGNASASA [HC59] | -0.528 (inactive) | -0.454 (inactive) | -0.569 (inactive)
CAGFTKVCGAAGNASASA [HC440] | 0.851 (inactive) | 0.701 (inactive) | -1.33 (inactive)
CANSSIVYEAAGNASASA [HC265] | 0.639 (inactive) | -1.3 (inactive) | -0.329 (inactive)
CAEVVTSGWVAGNASASA [HC2216] | 0.374 (inactive) | -0.391 (inactive) | -0.0659 (inactive)
CARVARHAAPAGNASASA [FS-2193] | 7.61 (active) | 8.49 (active) | 8.42 (active)
CAGTPCSGSWAGNASASA [HC1836] | -0.934 (inactive) | -0.454 (inactive) | -1.18 (inactive)
CARQAEVIAPAGNASASA [HC1031] | 0.765 (inactive) | 1.4 | -0.146 (inactive)
CAGRERMAREAGNASASA [FS-332] | 5.27 (active) | 6.35 (active) | 5.57 (active)
CAPQARVAIKAGNASASA [HC1494] | 0.98 (inactive) | -0.346 (inactive) | 1.74
CADFERKAREAGNASASA [FS-222] | 0.924 (inactive) | 0.123 (inactive) | 0.387 (inactive)
CARVARVAREAGNASASA [FS-1799] | 7.74 (active) | 5.71 (active) | 5.82 (active)
CAGRGRERRWAGNASASA [FS-333] | 6.35 (active) | 9.27 (active) | 8.33 (active)
CARVARVRGGAGNASASA [FS-1938] | -0.221 (inactive) | -0.337 (inactive) | -1.51 (inactive)
CAGREILLGPAGNASASA [HC664] | -0.781 (inactive) | -0.532 (inactive) | 0.339 (inactive)
CARVDRDVAPAGNASASA [FS-2616] | 0.776 (inactive) | -0.0435 (inactive) | 0.369 (inactive)
CAGRGRGGGGAGNASASA [NG4] | 0.497 (inactive) | -0.137 (inactive) | 0.673 (inactive)
